# Screening results (PubChem BioAssay)
# C2C12 statin = suppressors of simvastatin-induced myotoxicity in C2C12 myotubes | ATP luminescence, 48 h; scaled: DMSO 0, geranylgeraniol control 100 | rescue of ATP level, % at 7.49 µM | 0.78% of 330,000 active | AID 602340;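 active = mean ATP rescue above about 67%, or every replicate alone reaching that limit, limit read from the data, passing the limit was not always enough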;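 also: myotubes were challenged with 10 µM simvastatin during compound exposure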
# PglD DTNB = PglD (C. jejuni) enzyme inhibition | AID 602405 | inhibition, % at 12.5 µM | 0.098% of 360,000 active | purified PglD enzyme, DTNB colorimetric CoA detection; in the data active = inhibition above about 16%, passing the limit was not always enough
# ARNT TACC3 PPI = disrupts binding between human ARNT and TACC3; Q9Y6A5; AlphaScreen His-ARNT PAS-B/GST-TACC3 binding, luminescence; TACC3 fragment carries E629A point mutation; inhibition, % at 9.99 µM; 0.66% of 390,000 active; AID 623870;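 active = mean inhibition of replicates at least 50% and at least half of replicates each reaching 50%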;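 also: 0% = complete ARNT plus TACC3 wells and 100% = ARNT alone without TACC3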
# CFTR F508del cor = CFTR F508del correction in bronchial cells | CFBE cells, YFP halide quenching; stimulated with forskolin plus potentiator P3; % fluorescence drop versus neutral controls | activity (quench increase), % at 7.58 µM | 0.36% of 350,000 active | AID 720511;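 active = mean added fluorescence quench of at least 8% versus neutral control, with both replicates also reaching 8%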;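 also: cells transiently co-express mutant CFTR-F508del with the halide-sensitive YFP; corrector assay measuring rescue of mutant channel to the surface after 24 h compound exposure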
# Active calls of the source: *; . = not tested or not shown. This is a sample that favours compounds with a hit; in the whole collection about 1.4% have one here.
SMILES,C2C12 statin,PglD DTNB,ARNT TACC3 PPI,CFTR F508del cor
CCC(=O)N1CC2(CCN(Cc3cncnc3)CC2)c2c([nH]c3cc(OC)ccc23)[C@H]1CO,.,.,.,-3.0
CN(CC(=O)Nc1ccc(Cl)c(C(F)(F)F)c1)C(=O)CCN1C(=O)C2CCCCC2C1=O (configuration not stated),-4.4,2.0,4.3,10.3*
COC(=O)[C@H]1[C@H](CO)[C@H]2Cn3c(ccc(-c4ccccc4)c3=O)[C@H]2N1CC1CCCCC1,37.0,-1.7,-4.2,-1.7
CCNc1nc(OC)nc(SCC(N)=O)n1,69.1*,3.4,-5.8,.
COc1cccc(C(=O)Nc2nc(-c3ccccc3)c(-c3ccccc3)o2)c1,.,.,5.1,0.8
COc1ccc(C2C(C(C)=O)=C(O)C(=O)N2CCCn2ccnc2)cc1 (configuration not stated),3.2,2.0,10.5,.
COc1ccccc1N(CC(=O)Nc1ccc2c(c1)OCCO2)S(C)(=O)=O,121.9*,1.5,-1.0,.
O=C(Nc1nc(-c2ccccc2)c(-c2ccccc2)o1)c1ccc(F)cc1,-14.4,1.8,46.0*,.
Cc1oc(C(C)(C)C)cc1C(=O)Nc1ccc2c(c1)OCO2,-16.9,-0.1,.,-0.2
C[C@@H]1CN([C@@H](C)CO)C(=O)c2cccc(NC(=O)Nc3cccc4ccccc34)c2O[C@H]1CN(C)S(=O)(=O)c1ccc(Cl)cc1,6.1,2.0,15.1,0.7
COc1ccc(OC)c(S(=O)(=O)Nc2ccccc2C)c1,100.3*,0.5,-9.7,-4.3
O=C(C[n+]1ccccc1)N/N=C/c1cc(Br)ccc1O,9.8,0.3,64.3*,3.4
O=C(COC(=O)c1ccc([N+](=O)[O-])s1)NNC(=O)c1ccccc1,9.2,-0.4,42.1*,.
O=C(NCC1CC1)[C@H]1[C@H](CO)[C@H]2Cn3c(ccc(-c4ccc(F)cc4)c3=O)[C@@H]1N2,-0.2,9.3,0.2,-3.9
COc1ccc(NC(=O)Nc2ccc3c(c2)C(=O)N([C@H](C)CO)C[C@@H](C)[C@@H](CN(C)Cc2ccc(C(F)(F)F)cc2)OCCCC[C@H](C)O3)cc1,157.9*,3.6,-0.8,-0.8
O=C(NCc1cccc(Cl)c1)C1Cc2c(-c3cccc(F)c3)ccnc2O1 (configuration not stated),-4.4,-6.6,.,-2.2
Cc1ccc(C(=O)c2c3ccccc3[n+]([O-])n2CCC(=O)O)cc1,79.6*,-1.9,-6.4,1.7
Cc1ccc(-c2nnn(CC(=O)N(c3ccc(F)cc3)C(C(=O)NC(C)(C)C)c3ccco3)n2)o1 (configuration not stated),83.3*,0.4,-5.3,.
Cc1oc(C(C)(C)C)cc1C(=O)Nc1ccc2c(c1)OCCO2,94.8*,-0.8,-2.3,.
CN1c2ccc(-c3cccc(F)c3)cc2[C@H]2[C@H](CCN2S(=O)(=O)c2cccc(F)c2)[C@@H]1CO,-15.9,1.0,-1.0,0.0
C[C@@H]1CN([C@@H](C)CO)C(=O)Cc2cc(NC(=O)CCCN(C)C)ccc2O[C@H]1CN(C)S(C)(=O)=O,-0.3,-0.2,-2.3,-3.1
CC(C)OC(=O)CSc1nnc(-c2ccccn2)n1N,.,-0.8,.,-0.3
O=C(COc1ccccc1F)NCCc1ccc2c(c1)OCCO2,125.7*,-3.2,0.2,2.3
C[C@H]1CN([C@@H](C)CO)C(=O)CCCn2cc(nn2)CO[C@H]1CN(C)Cc1cccc(O)c1,-0.5,2.3,-7.6,-1.7
CCC(=O)NC(=S)NNC(=O)c1ccc(OC)cc1,6.4,1.8,68.0*,.
SMILES,C2C12 statin,PglD DTNB,ARNT TACC3 PPI,CFTR F508del cor
COc1ccccc1C(=O)Nc1ccc2c(c1)OCO2,113.8*,4.8,1.5,.
CCS(=O)(=O)N1CCC(C(=O)NCCCN2CCC(Cc3ccccc3)CC2)CC1,0.6,-5.5,-2.3,.
COCc1cn(CC[C@H]2CC[C@H](NC(=O)c3ccncc3)[C@@H](CO)O2)nn1,-0.5,0.9,-15.3,4.0
Cc1cccc(N2CCN(C(=O)c3c(-c4ccccc4Cl)noc3C)CC2)c1C,-30.2,-6.7,-15.3,14.4*
O=C(CCCl)Nc1nc2c(s1)CCc1ccccc1-2,-14.2,.,-18.5,8.8*
CC12CCC(CC1O)C2C(=O)O (configuration not stated),.,.,.,8.2*
COc1ccc(OC)c2[nH]c(=O)c(CCNS(=O)(=O)c3ccc(C)cc3)cc12,.,-5.7,-15.1,.
